# Legend:
# Assay in all cases: PBM binding z-score (relative to random genomic background probes); higher = stronger binding; sequences stand for … in GC…GCGATTGACAGCGTAGAATGAAGG
# [1] = test system: PPARg:RXRa DBDmut IVT, anti-RXR (DBD mutation: RXRa K156A/R161A, NR concentration 270 nM, RXRa partner concentration 90 nM)
# Procedure, shortened: (§1)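 Binding z-scores take random background probes as their reference. They come from custom Agilent 4×180K protein-binding microarrays incubated 1 h with ligand-free nuclear receptor dimers, with antibodies against each partner (one per run) detecting binding. Scanned fluorescence was regression-normalized.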
# [2] = test system: PPARg:RXRa IVT, anti-PPARg (NR concentration 270 nM, RXRa partner concentration 90 nM)
# Procedure, shortened: as §1
# [3] = test system: PPARg DBDmut:RXRa IVT, anti-PPARg (DBD mutation: PPARg1 K132A/R137A, NR concentration 270 nM, RXRa partner concentration 90 nM)
# Procedure, shortened: as §1
# [4] = test system: PPARg DBDmut IVT, anti-PPARg (DBD mutation: PPARg1 K132A/R137A, NR concentration 270 nM)
# Procedure, shortened: as §1
# [5] = test system: PPARg homodimer (NR concentration 180 nM)
# Procedure, shortened: as §1
# [6] = test system: PXR:RXRa (NR concentration 270 nM, RXRa partner concentration 90 nM)
# Procedure, shortened: as §1
# [7] = test system: PXR homodimer (NR concentration 270 nM)
# Procedure, shortened: as §1
# [8] = test system: RARa:RXR (NR concentration 270 nM, RXRa partner concentration 90 nM)
# Procedure, shortened: as §1
# [9] = test system: RARa homodimer (NR concentration 270 nM)
# Procedure, shortened: as §1
# [10] = test system: RARb:RXRa (NR concentration 270 nM, RXRa partner concentration 90 nM)
# Procedure, shortened: as §1
# [11] = test system: RARb homodimer (NR concentration 270 nM)
# Procedure, shortened: as §1
# [12] = test system: RARg:RXRa (NR concentration 270 nM, RXRa partner concentration 90 nM)
# Procedure, shortened: as §1
# [13] = test system: RARg homodimer (NR concentration 270 nM)
# Procedure, shortened: as §1
# [14] = test system: RXRa DBDmut IVT, anti-RXR (DBD mutation: RXRa K156A/R161A, NR concentration 90 nM)
# Procedure, shortened: as §1
# [15] = test system: RXRa homodimer (NR concentration 180 nM)
# Procedure, shortened: as §1
# [16] = test system: THRa:RXRa (NR concentration 90 nM, RXRa partner concentration 90 nM)
# Procedure, shortened: as §1
# [17] = test system: THRa homodimer (NR concentration 90 nM)
# Procedure, shortened: as §1
# [18] = test system: VDR:RXRa (NR concentration 270 nM, RXRa partner concentration 90 nM)
# Procedure, shortened: as §1
# [19] = test system: VDR homodimer (NR concentration 270 nM)
# Procedure, shortened: as §1
Sequence,PBM binding z-score [1],PBM binding z-score [2],PBM binding z-score [3],PBM binding z-score [4],PBM binding z-score [5],PBM binding z-score [6],PBM binding z-score [7],PBM binding z-score [8],PBM binding z-score [9],PBM binding z-score [10],PBM binding z-score [11],PBM binding z-score [12],PBM binding z-score [13],PBM binding z-score [14],PBM binding z-score [15],PBM binding z-score [16],PBM binding z-score [17],PBM binding z-score [18],PBM binding z-score [19]
TATCGGAGGACACGAAGGTCAGAGCTTTCCAGAG,0.135,1.54,-0.485,-0.6,1.67,1.9,1.2,2.05,0.593,3.22,3.47,3.17,3.73,0.00455,1.79,2.88,0.977,2.32,1.46
TCATATTGGTAAAAGGTGAAAGTCGGTGTGGTAA,2.97,2.77,1.12,2.43,2.62,1.43,0.68,2.1,2.36,2.01,2,1.24,0.709,1.66,1.99,1.62,0.665,1.64,0.829
TCTCGGAGGACACGAAAGGTAAGAGCTCGACATC,1.28,-0.239,-1.14,-1.23,-0.641,-0.211,-0.673,-0.135,-0.792,1.59,0.782,0.65,1.6,0.729,0.0654,2,0.0945,0.0922,-0.863
CAAACTAGGTCACCGGAAGGTCAAAGTACGCATG,8.79,8.9,4.79,1.89,9.62,6.54,1.85,8.16,4.07,5.38,5.73,8.48,7.65,2.43,6.46,4.8,3.25,6.17,3.52
ATCGAAAGGTCGTTAGGTGAGTATACAGAAAGGC,0.388,2.1,1.14,1.04,1.51,2.9,0.99,3.2,0.848,3.53,2.59,3.91,3.44,2.2,3.98,2.51,0.793,3.58,1.84
ATCTCCAGGTAAAAGTTCAGTGAATCCCGAGGAT,0.0885,2.31,1.68,1.01,1.84,2.4,1.88,2.14,1.07,2.6,2.54,2.14,2.33,0.595,1.94,1.57,0.432,1.43,1.84
ATATGTATGTTATCGGGTCATTCAGTTTGCGCAT,4.28,4.3,1.17,1.83,1.39,3.37,6.74,2.59,1.05,1.98,2.47,2.01,1.75,1.81,2.28,3.26,2.66,4.9,3.18
